Test results from the supplement of paper PMC8975748.
Where a name gives a salt, the structure may show the parent alone.

Test system: Saccharomyces cerevisiae BY4741 SeMeCo community
Assay: z-score of subpopulation abundance vs DMSO median, subpopulation auxotrophic for LUM; higher = larger share of this subpopulation than in DMSO controls
Details: 10 µM; 24 h; SM minimal medium; subpopulation (auxotrophy): LUM
Method: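 Fluorescent four-plasmid SeMeCo (self-establishing metabolically cooperating S. cerevisiae BY4741 community; plasmids pH-mRuby2, pL-mWasabi, pU-eCFP, pM-TagRFP657) was grown 24 h in minimal SM medium with each Selleck FDA-approved drug at 10 µM in 384-well plates. Cells were fixed and imaged by high-content confocal microscopy. For each auxotrophic subpopulation (and the prototroph), a z-score gives the deviation from the DMSO vehicle-control population median.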

Row | Compound | z-score of subpopulation abundance
1 | CC1(C)SC2C(N)C(=O)N2C1C(=O)O (centres undefined) [6-Aminopenicillanic acid] | -0.93
2 | CN1c2ccccc2C(NCCCCCCC(=O)O)c2ccc(Cl)cc2S1(=O)=O (centres undefined) [Tianeptine sodium] | 0.15
3 | CN(C)C(=O)Oc1ccc[n+](C)c1 [Pyridostigmine Bromide] | -0.35
4 | C=CN1CCCC1=O.II [Povidone iodine] | 0.83
5 | COc1cc2c(cc1OC)C1CC(=O)C(CC(C)C)CN1CC2 (centres undefined) [Tetrabenazine (Xenazine)] | 0.67
6 | COc1ccc2[nH]cc(CCN)c2c1 [5-Methoxytryptamine] | 0.78
7 | C[N+]12CCC(CC1)C(OC(=O)C(O)(c1ccccc1)c1ccccc1)C2 (centres undefined) [Clidinium Bromide] | -0.9
8 | CC(=O)O[C@H]1C[C@@H]2CC[C@@H]3[C@H](CC[C@@]4(C)[C@H]3C[C@H]([N+]3(C)CCCCC3)[C@@H]4OC(C)=O)[C@@]2(C)C[C@@H]1[N+]1(C)CCCCC1 [Pancuronium dibromide] | -0.96
9 | O=C(O[C@H]1C[N+]2(CCCOc3ccccc3)CCC1CC2)C(O)(c1cccs1)c1cccs1 [Aclidinium Bromide] | -0.16
10 | NC(=O)CN1CCCC1=O [Piracetam] | 2.09
11 | CCN(C)C(=O)Oc1cccc([C@H](C)N(C)C)c1 [Rivastigmine] | -0.27
12 | CCOC(=O)Nc1ccc(NCc2ccc(F)cc2)cc1N [Retigabine 2HCl] | -0.01
13 | C=C(C)[C@H]1Cc2c(ccc3c2O[C@@H]2COc4cc(OC)c(OC)cc4[C@@H]2C3=O)O1 [Rotenone (Barbasco)] | -0.01
14 | C[N+]1(C)[C@@H]2C[C@@H](OC(=O)[C@H](CO)c3ccccc3)C[C@H]1[C@@H]1O[C@@H]12 [Methscopolamine] | 0.43
15 | COc1ccc2c3c([nH]c2c1)C(C)=NCC3 [Harmaline] | -4.96
16 | C[C@@H]1O[C@@H](O[C@H]2C[C@@H](O)[C@]3(CO)[C@H]4[C@H](O)C[C@]5(C)[C@@H](C6=CC(=O)OC6)CC[C@]5(O)[C@@H]4CC[C@]3(O)C2)[C@H](O)[C@H](O)[C@H]1O [Ouabain] | -0.83
17 | CC(C)=CCOc1c2occc2cc2ccc(=O)oc12 [Imperatorin] | 0.74

Row | Compound | z-score of subpopulation abundance
18 | CN[C@@H]1[C@@H](O)[C@@H](O[C@@H]2[C@@H](O)[C@H](O[C@H]3O[C@H]([C@@H](C)O)[C@@H](O)[C@H](O)[C@H]3N)[C@@H](N)C[C@H]2N)OC[C@]1(C)O [Geneticin (G418 Sulfate)] | -0.36
19 | CCC1=C[C@H]2CN3CCc4c([nH]c5ccccc45)[C@](C(=O)OC)(C2)[C@H]13 [Catharanthine] | -0.3
20 | CC[N+](C)(CC)CCOC(=O)C(O)(c1ccccc1)c1ccccc1 [Methylbenactyzine Bromide] | -1.06
21 | Oc1cc(Cl)ccc1Oc1ccc(Cl)cc1Cl [Triclosan] | 0.02
22 | CN(C)[C@@H]1C(=O)C(C(N)=O)=C(O)[C@@]2(O)C(=O)C3=C(O)c4c(O)cccc4[C@@](C)(O)[C@H]3[C@H](O)[C@@H]12 [Oxytetracycline Dihydrate] | 0.01
23 | C=CCN1C[C@H](C(=O)N(CCCN(C)C)C(=O)NCC)C[C@@H]2c3cccc4[nH]cc(c34)C[C@H]21 [Cabergoline] | 0.18
24 | O=[N+]([O-])C(Br)(CO)CO [Bronopol] | -0.07
25 | CN1[C@@H]2C[C@@H](OC(=O)[C@H](CO)c3ccccc3)C[C@H]1[C@@H]1O[C@@H]12 [Scopolamine HBr trihydrate] | -0.33
26 | Cc1cc(O)ccc1Cl [Chlorocresol] | -0.61
27 | C[C@H]1O[C@H](O[C@H]2[C@H](O)[C@@H](O)[C@@H](O)[C@H](O)[C@@H]2O)[C@@H](N)C[C@@H]1NC(=N)C(=O)O [Kasugamycin hydrochloride] | 0.34
28 | CC[C@@]1(O)C(=O)OCc2c1cc1n(c2=O)Cc2cc3ccccc3nc2-1 [Camptothecin] | -0.25
29 | CC(=O)OCC1=C(C(=O)O)N2C(=O)C(N)C2SC1 (centres undefined) [7-Aminocephalosporanic acid] | -0.51
30 | C=C[C@H]1CN2CC[C@H]1C[C@H]2[C@H](O)c1ccnc2ccccc12 [Cinchonidine] | 0.19
31 | N#Cc1nn(-c2c(Cl)cc(C(F)(F)F)cc2Cl)c(N)c1[S+]([O-])C(F)(F)F (centres undefined) [Fipronil] | -0.72
32 | Cc1cc(C(C#N)c2ccc(Cl)cc2)c(Cl)cc1NC(=O)c1cc(I)cc(I)c1O (centres undefined) [Closantel] | 0.43
33 | CN(C)C(=O)Oc1cccc([N+](C)(C)C)c1 [Neostigmine Bromide] | 0.02
34 | C[CH2][Hg][S]c1ccccc1C(=O)[O-].[Na+] [Thimerosal] | 21
